Bioassay records deposited in PubChem by National Center for Advancing Translational Sciences (NCATS).
12-LOX inh: inhibitors of human 12S-lipoxygenase ALOX12 | P18054 | purified 12hLO, xylenol orange hydroperoxide absorbance | Potency, µM (doses to about 108 µM), actives largely listed as inhibitors | actives 1.1% (n = 580,000) | AID 1671190
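Purified human 12hLO at 150 nM in 25 mM Hepes, 0.01% Triton X-100, pH 7.0, preincubated 15 min at room temperature with compound. Reaction started with 40 uM arachidonic acid, 30 min at room temperature. Hydroperoxide measured by Fe-xylenol orange, 573/405 nm absorbance ratio.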
A549 tox-1: A549 cytotoxicity, counter-screen for Nrf2 inhibitors | actives 0.16% (n = 390,000) | A549 ARE-Fluc cells, CellTiter-Fluor viability, 18-24 h | AID 504648 | Potency, µM (top dose mostly 46 µM), usual class: inhibitors
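A549 ARE_Fluc cells in 5% FBS OPTI-MEM were exposed to compounds in concentration-response for 18-24 h at 37 deg C. Viability was read by CellTiter-Fluor fluorescence (Ex 405/Em 525) after 30 min, before the luciferase read.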
ERG-DNA inh: ERG Ets/DNA interaction inhibition. P11308. fluorescence polarization, His-ERG Ets domain / labelled DNA. Potency, µM (series often up to 76.9 µM), usual class: inhibitors. actives 0.028% (n = 370,000); active means well fitted inhibition curve with a large enough effect in the polarisation, with a control signal flat; inconclusive means small, poorly fitted or top-dose-only effect, or effect the other way, or a change in a side signal; inactive means no such curve, though single readings can be large or run the other way; the % refers to the polarisation;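 further: polarization taken with two DNA probes labelled with fluorescein and Texas red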
Target sequence (P11308 whole entry, looked up, the tested form may be a part): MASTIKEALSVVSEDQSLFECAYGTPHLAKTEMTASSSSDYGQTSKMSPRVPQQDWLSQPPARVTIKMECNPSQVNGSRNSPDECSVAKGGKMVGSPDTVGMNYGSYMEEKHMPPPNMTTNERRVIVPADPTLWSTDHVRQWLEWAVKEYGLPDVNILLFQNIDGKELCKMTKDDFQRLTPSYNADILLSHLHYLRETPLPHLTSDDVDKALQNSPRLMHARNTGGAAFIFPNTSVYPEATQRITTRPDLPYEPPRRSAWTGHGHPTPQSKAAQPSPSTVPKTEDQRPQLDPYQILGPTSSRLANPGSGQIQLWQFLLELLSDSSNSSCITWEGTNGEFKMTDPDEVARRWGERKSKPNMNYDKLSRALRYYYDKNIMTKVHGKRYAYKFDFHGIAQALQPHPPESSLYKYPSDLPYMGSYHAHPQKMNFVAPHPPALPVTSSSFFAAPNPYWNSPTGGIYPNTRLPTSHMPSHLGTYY
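His-tagged ERG Ets domain (1 uM in the protein solution; 300mM KCl, 50mM Tris-HCl, 1mM EDTA, 1mM DTT, pH 7.5) received compound, then a probe mix of 5 nM fluorescein-DNA and 100nM Texas-615-DNA. Fluorescence polarization was read for both dyes.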
Nrf2 activator: activators of Nrf2 (ARE) signaling; AREc32 ARE-luciferase reporter (MCF7-derived line), luminescence, 24 h; Potency, µM (highest dose often 46.1 µM), usual class: activators; actives 0.31% (n = 410,000); further: nearly all actives have a fitted effect of over 65% in size
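Quantitative high-throughput format: AREc32 reporter cells, 1000 per well, received compound by pin transfer and were incubated 24 hr at 37 deg C, 5% CO2, before Steady-Glo luminescence detection.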
Nrf2 inh: blocks Nrf2 signaling; A549 ARE-Fluc reporter, luciferase luminescence, 18-24 h; actives 2.1% (n = 360,000); Potency, µM (top dose mostly 46 µM), most hits filed as inhibitors; further: nearly all actives have a fitted effect of over 60% in size
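Nrf2 function is reported as luminescence of an ARE-controlled luciferase in A549 cells. Compounds were tested at several concentrations, and a CellTiter-Fluor read on the same wells flagged cytotoxicity.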
LDHA block: inhibitors of human lactate dehydrogenase A | P00338 | purified LDHA, NADH/diaphorase-resazurin fluorescence; stronger effect = lower value | activity change, % (values are at about 110 or 230 µM) | actives 0.15% (n = 480,000); in the data active means activity change below about -30%; inconclusive means mostly about -25% to -30%
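Human LDH5 at 2 nM final in Tris HCl pH 7.4 with 0.06 mM NADH and 0.2 mM pyruvate, reacted 5 minutes at room temperature. Remaining NADH coupled via diaphorase/resazurin; resorufin fluorescence read at 0 and 20 minutes, normalized to enzyme-free and DMSO wells.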
FLuc enzyme inh: firefly luciferase inhibition, Nrf2 hit validation; shares compounds with Nrf2 inh; purified firefly luciferase, luminescence inhibition; Potency, µM (titrated, usually from 57.5 µM), usual class: inhibitors; actives 4% (n = 1,400); AID 720522; further: nearly all actives have a fitted effect of over 65% in size
A549 tox-2: counter-screen for Nrf2 inhibitors: cytotoxicity in A549 ARE cells; shares compounds with Nrf2 inh; Potency, µM (top dose mostly 46.1 µM), most hits filed as inhibitors; A549 ARE-Fluc cells, cytotoxicity counterscreen; actives 2% (n = 1,400);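 further: cells exposed to compounds for 18 to 24 hours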
Nrf2 ARE inh: confirmation of Nrf2 inhibitors in A549 ARE reporter cells. shares compounds with Nrf2 inh. A549 ARE-firefly luciferase reporter, luminescence. Potency, µM (doses to about 46.1 µM), hits mostly inhibitors. actives 74% (n = 1,400). AID 720524; further: nearly all actives have a fitted effect of over 65% in size
Each line names hits and unclear results; the compound was inactive in the other large screens (follow-up assays come after a bar, where shown). Most compounds without a hit are left out; they make up all but 2.7% or so of the library. Unless noted, the call rests on the fitted dose curve; in most records, active means well fitted curve in the direction sought with a large enough effect; inconclusive means small, poorly fitted or top-dose-only effect, or another doubt; inactive means no such curve, though single readings can be large; an effect the other way counts as inactive or inconclusive.

CSc1nc(N)c2c(n1)OC(N)=C(C#N)C2c1ccccc1F (stereo not drawn)	12-LOX inh inconclusive (no result: A549 tox-1, ERG-DNA inh, Nrf2 activator, Nrf2 inh)
C/C(=C\c1cn(C)c2ccccc12)[N+](=O)[O-]	12-LOX inh inconclusive (no result: A549 tox-1, ERG-DNA inh, Nrf2 activator, Nrf2 inh)
Nc1ncnc2c1ccn2[C@@H]1O[C@H](CO)[C@@H](O)[C@H]1O	A549 tox-1 inconclusive, Nrf2 inh 3.7µM | FLuc enzyme inh inactive | A549 tox-2 inconclusive | Nrf2 ARE inh 0.65µM
C[C@@H]1C[C@@H]([C@H](O)CC2CC(=O)NC(=O)C2)C(=O)[C@@H](C)C1	A549 tox-1 inconclusive, Nrf2 inh 0.58µM | FLuc enzyme inh inactive | A549 tox-2 inactive | Nrf2 ARE inh 5.8µM
COc1cc2c(cc1OC)C1C(=O)c3ccc4c(c3OC1CO2)CC(C(C)C)O4 (stereo not drawn)	Nrf2 inh 0.092µM | FLuc enzyme inh inactive | A549 tox-2 inactive | Nrf2 ARE inh 0.058µM
Cc1noc(C)c1C(=O)N1C2CCC1CN(C(C)C)C2	none (no result: A549 tox-1, ERG-DNA inh, Nrf2 activator, Nrf2 inh, LDHA block)
Cc1ccc(NC(=O)c2cn(C)c3ccccc23)cc1	none (no result: A549 tox-1, ERG-DNA inh, Nrf2 activator, Nrf2 inh)
CC12CC[C@H]3[C@@H](CCC4(O)C[C@H](O)CCC34/C=N/NC(=O)c3ccccc3F)C1(O)CCC2C1=CC(=O)OC1 (stereo partly drawn)	Nrf2 inh 9.2µM | FLuc enzyme inh inactive | A549 tox-2 inconclusive | Nrf2 ARE inh 12µM
CC1=C(N2CC2)C(=O)C(CO)=C(N2CC2)C1=O	A549 tox-1 9.2µM, Nrf2 inh 0.52µM | FLuc enzyme inh inactive | A549 tox-2 inactive | Nrf2 ARE inh 1.6µM
CC(=O)OC(C)(C)/C=C/C(=O)C(C)(O)C1[C@H](O)C[C@@]2(C)C3CC=C4C(CC[C@@H](O)C4(C)C)[C@]3(CO)C(=O)C[C@]12C (stereo partly drawn)	A549 tox-1 0.26µM, Nrf2 inh 0.23µM | FLuc enzyme inh inactive | A549 tox-2 inconclusive | Nrf2 ARE inh 0.16µM
COc1ccc(N2CCN(Cc3nc4ccccc4[nH]3)CC2)cc1	none
Cc1ccc(Cn2nc(C)c(C(=O)NCc3cc(Cl)c4c(c3)OCCCO4)c2C)cc1	none (no result: A549 tox-1, ERG-DNA inh, Nrf2 activator, Nrf2 inh)
O=C1Nc2ccccc2C12CCN(Cc1ccc(C(F)(F)F)cc1)CC2	none (no result: A549 tox-1, ERG-DNA inh, Nrf2 activator, Nrf2 inh, LDHA block)
CC(=O)OC[C@]12CCC(C)=C[C@H]1O[C@@H]1[C@H](O)[C@@H](OC(C)=O)[C@@]2(C)[C@]12CO2	A549 tox-1 inconclusive, Nrf2 inh 0.018µM | FLuc enzyme inh inactive | A549 tox-2 inactive | Nrf2 ARE inh 2.6µM
CC(=O)OC1(C)CC(C)C(=O)C(C(O)CC2CC(=O)NC(=O)C2)C1 (stereo not drawn)	A549 tox-1 inconclusive, Nrf2 inh 0.058µM | FLuc enzyme inh inactive | A549 tox-2 inactive | Nrf2 ARE inh 5.2µM
CC12CC[C@H]3[C@@H](CCC4(O)C[C@H](O)CCC34/C=N/NC(=O)c3ccc(O)cc3)C1(O)CCC2C1=CC(=O)OC1 (stereo partly drawn)	none
CC(C)NC(=O)NC[C@H]1C[C@@H]2CCN1C[C@@H]2c1cc(-c2ccccc2)nn1C	none (no result: A549 tox-1, ERG-DNA inh, Nrf2 activator, Nrf2 inh, LDHA block)
COc1ccc(NC(=O)N2[C@H]3CC[C@@H]2c2cnc(C)nc2C3)c(C)c1	none (no result: A549 tox-1, ERG-DNA inh, Nrf2 activator, Nrf2 inh, LDHA block)
CCC(C)C1NC(=O)C(NC(=O)C(CC(C)C)N(C)C(=O)C2CCCN2C(=O)C(C)O)C(C)OC(=O)C(Cc2ccc(OC)cc2)N(C)C(=O)C2CCCN2C(=O)C(CC(C)C)NC(=O)[C@H](C)C(=O)[C@H](C(C)C)OC(=O)CC1O (stereo partly drawn)	A549 tox-1 0.037µM, Nrf2 inh 0.0073µM | FLuc enzyme inh inactive | A549 tox-2 inconclusive | Nrf2 ARE inh 0.01µM
CN(C)c1ccc(C(=O)N/N=C/C23CC[C@@H](O)CC2(O)CC[C@@H]2[C@@H]3CCC3(C)C(C4=CC(=O)OC4)CCC23O)cc1 (stereo partly drawn)	A549 tox-1 inconclusive, Nrf2 inh 5.8µM | FLuc enzyme inh inactive | A549 tox-2 inconclusive | Nrf2 ARE inh 3.7µM
COc1cc2c(cc1OC)[C@H]1C(=O)c3ccc4c(c3O[C@H]1CO2)C[C@@H](C(C)(C)O)O4	Nrf2 inh inconclusive
CN1CCNc2cc(Nc3ccc(F)cc3)ncc2C1	none (no result: A549 tox-1, ERG-DNA inh, Nrf2 activator, Nrf2 inh, LDHA block)
COc1cccc(CNCCc2cccc(F)c2)c1	12-LOX inh inconclusive (no result: A549 tox-1, ERG-DNA inh, Nrf2 activator, Nrf2 inh)
CC[C@H]1CN2CC[C@H]1C[C@@H]2CNC(=S)Nc1ccc(N(C)C)cc1	none (no result: A549 tox-1, ERG-DNA inh, Nrf2 activator, Nrf2 inh, LDHA block)
O=C(NC1CCS(=O)(=O)C1)c1cn(Cc2ccccc2)c2ccccc12 (stereo not drawn)	none (no result: A549 tox-1, ERG-DNA inh, Nrf2 activator, Nrf2 inh)
COc1cc2c(cc1OC)[C@@H]1C(=O)c3ccc4c(c3O[C@@H]1CO2)C[C@H](C(C)C)O4	Nrf2 inh 0.29µM | FLuc enzyme inh inactive | A549 tox-2 inactive | Nrf2 ARE inh 0.23µM
CN1CC=C(c2c[nH]c3ccccc23)CC1	A549 tox-1 inconclusive, Nrf2 inh 1.8µM | FLuc enzyme inh inactive | A549 tox-2 inactive | Nrf2 ARE inh 16µM
